Experimental findings from paper PMC8159961, “Exploring protein hotspots by optimized fragment pharmacophores” (Nature Communications, 2021) are described below.

A number with no mark means an inactive call. No rule for the calls is given here.

Sequence of histone methyltransferase SET domain containing 2 (SETD2) (Q9BYW2 whole entry, looked up, the tested form may be a part): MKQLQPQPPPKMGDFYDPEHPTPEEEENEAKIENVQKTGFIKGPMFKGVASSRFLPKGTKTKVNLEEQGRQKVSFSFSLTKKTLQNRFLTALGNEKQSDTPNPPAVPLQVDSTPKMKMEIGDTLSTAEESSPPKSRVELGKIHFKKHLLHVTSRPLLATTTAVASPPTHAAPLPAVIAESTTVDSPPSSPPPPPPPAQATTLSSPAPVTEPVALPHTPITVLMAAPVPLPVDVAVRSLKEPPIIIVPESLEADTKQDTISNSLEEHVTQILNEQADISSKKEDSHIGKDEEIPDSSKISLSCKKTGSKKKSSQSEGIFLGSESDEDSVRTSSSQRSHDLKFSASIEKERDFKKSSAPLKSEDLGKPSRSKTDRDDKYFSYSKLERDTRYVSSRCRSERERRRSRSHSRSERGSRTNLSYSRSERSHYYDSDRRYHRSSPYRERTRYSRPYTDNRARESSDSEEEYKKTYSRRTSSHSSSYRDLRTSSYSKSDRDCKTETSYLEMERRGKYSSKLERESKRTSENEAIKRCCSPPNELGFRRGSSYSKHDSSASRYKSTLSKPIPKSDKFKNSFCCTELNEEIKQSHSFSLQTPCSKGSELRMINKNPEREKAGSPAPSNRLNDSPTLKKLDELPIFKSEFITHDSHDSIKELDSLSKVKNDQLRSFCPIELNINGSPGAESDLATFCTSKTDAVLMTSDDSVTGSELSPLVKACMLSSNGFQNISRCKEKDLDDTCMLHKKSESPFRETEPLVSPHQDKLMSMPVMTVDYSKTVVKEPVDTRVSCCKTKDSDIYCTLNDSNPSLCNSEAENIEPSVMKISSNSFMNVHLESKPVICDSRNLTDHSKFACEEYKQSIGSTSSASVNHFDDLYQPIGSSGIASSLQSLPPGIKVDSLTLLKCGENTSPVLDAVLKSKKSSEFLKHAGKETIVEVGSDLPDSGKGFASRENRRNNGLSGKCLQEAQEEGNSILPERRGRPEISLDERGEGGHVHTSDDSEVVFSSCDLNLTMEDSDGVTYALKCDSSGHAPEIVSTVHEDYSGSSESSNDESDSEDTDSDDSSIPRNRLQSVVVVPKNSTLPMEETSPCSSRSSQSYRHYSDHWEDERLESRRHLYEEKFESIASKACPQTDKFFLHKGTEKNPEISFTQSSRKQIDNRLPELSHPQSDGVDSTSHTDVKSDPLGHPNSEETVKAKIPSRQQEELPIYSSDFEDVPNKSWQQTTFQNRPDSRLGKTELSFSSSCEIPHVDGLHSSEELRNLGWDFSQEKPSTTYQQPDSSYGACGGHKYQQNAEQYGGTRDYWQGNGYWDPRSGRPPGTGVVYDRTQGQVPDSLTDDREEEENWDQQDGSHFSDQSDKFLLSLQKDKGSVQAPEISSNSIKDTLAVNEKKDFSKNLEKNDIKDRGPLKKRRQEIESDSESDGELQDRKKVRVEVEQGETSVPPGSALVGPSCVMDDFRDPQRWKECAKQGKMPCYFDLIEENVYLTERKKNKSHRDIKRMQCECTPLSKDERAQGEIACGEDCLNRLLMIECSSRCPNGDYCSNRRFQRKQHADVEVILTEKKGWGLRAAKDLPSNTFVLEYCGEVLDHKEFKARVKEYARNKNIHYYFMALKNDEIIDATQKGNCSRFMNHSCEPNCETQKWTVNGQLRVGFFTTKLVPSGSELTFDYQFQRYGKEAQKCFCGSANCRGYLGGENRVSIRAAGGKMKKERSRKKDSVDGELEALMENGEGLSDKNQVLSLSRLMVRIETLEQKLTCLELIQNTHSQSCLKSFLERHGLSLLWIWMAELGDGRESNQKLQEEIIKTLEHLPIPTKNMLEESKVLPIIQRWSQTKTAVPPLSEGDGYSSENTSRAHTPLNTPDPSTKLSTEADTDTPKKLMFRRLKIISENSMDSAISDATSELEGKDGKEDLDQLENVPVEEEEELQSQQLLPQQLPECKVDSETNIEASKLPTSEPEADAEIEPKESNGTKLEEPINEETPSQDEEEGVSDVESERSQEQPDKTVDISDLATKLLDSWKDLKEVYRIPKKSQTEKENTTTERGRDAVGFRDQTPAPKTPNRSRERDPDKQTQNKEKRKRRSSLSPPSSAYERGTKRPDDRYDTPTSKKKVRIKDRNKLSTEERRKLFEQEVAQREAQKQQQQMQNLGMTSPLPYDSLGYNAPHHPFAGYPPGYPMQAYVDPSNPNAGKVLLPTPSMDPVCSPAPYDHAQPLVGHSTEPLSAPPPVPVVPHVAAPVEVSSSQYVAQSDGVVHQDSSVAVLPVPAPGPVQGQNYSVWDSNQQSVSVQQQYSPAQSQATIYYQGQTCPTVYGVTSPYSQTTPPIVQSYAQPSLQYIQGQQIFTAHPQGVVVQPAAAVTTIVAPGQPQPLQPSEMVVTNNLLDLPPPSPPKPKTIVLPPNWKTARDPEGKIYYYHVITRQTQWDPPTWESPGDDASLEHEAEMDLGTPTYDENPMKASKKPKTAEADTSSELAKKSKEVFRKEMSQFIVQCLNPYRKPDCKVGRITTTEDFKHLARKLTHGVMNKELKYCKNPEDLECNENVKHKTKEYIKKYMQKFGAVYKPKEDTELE

This assay concerns the target histone methyltransferase SET domain containing 2 (SETD2) (Homo sapiens, UniProt Q9BYW2). Put plainly: primary screen, binary call; higher = more effect of the substance. The procedure: The Chemiluminescence assay evaluates SETD2 specific tri -methylation activity towards histone H3K36. The kit consist s of recombinant SETD2, S-adenosylmethionine and a specific H3K36me3 antibody and was performed according to the manufacturer’s protocol (Catalo g- No. 52060, https://bpsbioscience.com/setd2 -chemiluminescent-assay-kit-52060). Values were blank corrected and normalized . Enzymatic activities were calculated relative to the positive control of the kit (full enzymatic activity) and to the known SET doma in inhibitor Sinefungin28 used as negative control (complete enzymatic activity inhibition). Compounds used were diluted in DMSO.
As for `c1cnc2c(c1)NCCC2`, the SETD2 was 0.

As for `Brc1ccc(-c2ccon2)cc1`, the SETD2 was 0.

For `COc1ccc(C2=CCNCC2)cc1`, the SETD2 is 0.

In the case of `O=C1CSC(Nc2ccc(F)cc2)=N1`, the SETD2 is 0.

`Nc1nnc(-c2cccs2)[nH]1`: the SETD2 was 0.

For `CC(CN)N1CCc2sccc2C1` (stereo not shown), the SETD2 is 0.

Consider `CC(=O)c1ccc2c(c1)CCCN2`, for which the SETD2 was 0.

As to `Cn1nc(C(F)(F)F)cc1O`, the SETD2 was 0.

Turning to `Cc1cnc(C(F)(F)F)cn1`, the SETD2 is 0.

In the case of `O=C(Nc1ccccc1)C1CC1`, the SETD2 is 0.

Consider `CC1CCc2sc(C(=O)O)cc2C1` (stereo not shown), for which the SETD2 is 1 (active).

Consider `COc1ccccc1C1CCNCC1`, for which the SETD2 is 0.

On to `Cc1nc(-c2ccccc2)cs1`, for which the SETD2 was 0.

For the compound `O=C(c1ccccc1)N1CCC(CO)CC1`, the SETD2 was 0.

Take `Fc1ccc(CC2CCCNC2)cc1` (stereo not shown): the SETD2 is 0.

On to `CC1C(=O)NC(=O)N1c1ccc(Cl)cc1` (stereo not shown), for which the SETD2 was 0.

`N#Cc1ccc2ncsc2c1`: the SETD2 was 0.

Consider `O=C1CC(CSc2ccc(Cl)cc2)=NN1`, for which the SETD2 was 0.

`NC(=O)N1CCC(C(=O)O)CC1`: the SETD2 is 0.

For the compound `NC(c1ccccc1)c1ccccc1`, the SETD2 was 0.

In the case of `c1ccc(Nc2nncs2)cc1`, the SETD2 is 0.

Consider `Cc1ccc(C)n1Cc1ccccc1Cl`, for which the SETD2 was 0.

For the compound `Oc1ccc(-n2cncn2)cc1`, the SETD2 is 0.

Take `c1ccc2sc(N3CCNCC3)nc2c1`: the SETD2 is 0.

Take `CC(=O)c1ccc2c(c1)CNCC2`: the SETD2 was 0.

For the compound `Cc1ccc(-c2ccc(O)cc2)cc1`, the SETD2 is 0.

As for `O=C(CN1CCCC1)c1ccccc1Cl`, the SETD2 was 0.

`CCCN1C(=O)CC(=O)NC1=S`: the SETD2 was 0.

For `Cc1cc(N)no1`, the SETD2 was 0.

As to `O=C1NC(=O)C2(CCc3ccccc32)N1` (stereo not shown), the SETD2 is 0.

As to `O=C(O)c1cnc(-c2ccccc2)s1`, the SETD2 is 0.

Take `O=C(c1ccncc1)N1CCNCC1`: the SETD2 was 0.

With `O=C(O)c1ccc(CN2CCOCC2)cc1`, the SETD2 is 0.

For the compound `Oc1nnc(-c2ccccc2)o1`, the SETD2 was 0.

For `N#CCCN1CCc2ccccc21`, the SETD2 is 0.

For `CS(=O)(=O)Nc1ccc(C(=O)O)cc1`, the SETD2 was 1 (active).

In the case of `COc1ccc(CN2CCNCC2)cc1F`, the SETD2 was 0.

Consider `Nc1ccc(SC(F)F)cc1`, for which the SETD2 is 0.

Take `O=C1CCC(=O)N(c2ccccc2)N1`: the SETD2 was 0.

As for `O=C(O)C1CCN(c2ncccn2)CC1`, the SETD2 was 0.
